Laboratory results published in PubChem BioAssay AID687030 (Broad Institute, 2013).
Among all 1,400 compounds or so, about 10 (0.7%) were called active. Only a sample is shown. Potency and affinity values are given separately. A number with no mark means an inactive call. The rule behind the calls is not given here.

Experiment: BHK-21 cell toxicity, dose response, cytotoxicity control, plate reader, cherry-pick samples (AID 687030);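 note: cells were exposed to compound for three days before reading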
Settings: BHK-21 cells; series mostly up to 19.5 µM; activity change, negative = toxicity: at the top concentration

Row | SMILES | activity change, negative = toxicity
1 | C=CCC1NS(=O)(=O)OC(COC)C1C (configuration not stated) | 7.81%
2 | COCCCNc1oc(-c2ccccc2F)nc1C#N | -1.28%
3 | COc1ccc(-c2cc(NC=O)c3ncc(-c4cc(OC)c(OC)c(OC)c4)n3c2)c(OC)c1 | -22.7%
4 | COC(=O)C(Cc1csc2ccc(Cl)cc12)NC(=O)c1ccc(Cl)cc1 (configuration not stated) | 1.57%
5 | COc1ccc(NC(=O)N[C@@H]2CC[C@@H](CCNS(=O)(=O)c3cccc(Cl)c3)O[C@@H]2CO)cc1 | 8.65%
6 | COc1ccc(NC(=O)N[C@H]2CC[C@@H](CCn3cc(C4(O)CCCC4)nn3)O[C@@H]2CO)cc1 | -4.13%
7 | O=C(c1cccc(Cl)c1)N1CCC2(CC1)NCCc1[nH]cnc12 | -0.584%
8 | O=C(NCCN1CCOCC1)c1ccc2c(c1)N(Cc1ccc(F)cc1)C(=O)CS2 | -1.79%
9 | Cc1ccc(C(=O)NCC(=O)NCC(c2cccs2)N2CCOCC2)cc1C (configuration not stated) | -3.9%
10 | C[C@@H]1CN([C@H](C)CO)C(=O)c2cc(NC(=O)Nc3ccc(C(F)(F)F)cc3)ccc2O[C@H]1CN(C)C(=O)NC1CCCCC1 | -6.24%
11 | CCCN(C)C1CN(Cc2cn(Cc3ccc(C)cc3)nn2)S(=O)(=O)C1 (configuration not stated) | 1.6%
12 | COc1ccccc1N1CCN(Cc2cnc3ccc(Cl)cn23)CC1 | 5.21%
13 | C[C@H]1CN([C@@H](C)CO)C(=O)c2cccc(NC(=O)C3CCCCC3)c2O[C@@H]1CN(C)Cc1ccc(C(=O)Nc2ccccc2N)cc1 | -1.15%
14 | C[C@@H]1CCCCO[C@@H](CN(C)C(=O)Nc2cccc3ccccc23)[C@H](C)CN([C@H](C)CO)C(=O)c2cc(NC(=O)CCC(F)(F)F)ccc2O1 | 4.27%
15 | CCOC(=O)C1CCCN(c2c(N3CCOCC3)c(=O)c2=O)C1 (configuration not stated) | 1.44%
16 | O=C(CN1CCN(C(=O)C2CCC2)CC1)Nc1ccc(F)cc1 | -23.3%
17 | CCCCNC(=O)O[C@H]1C[C@@H]2CCN3C(=O)CCC[C@H]([C@H]1Cc1ccccc1)[C@H]23 | -3.09%
18 | Cn1cnc(S(=O)(=O)N[C@@H]2CC[C@H](CC(=O)NCC3CCCCC3)O[C@@H]2CO)c1 | -3.49%
19 | CCC1(c2ccccc2)NC(=O)N(CC(=O)Nc2ccccc2C(=O)N2CCCCC2)C1=O (configuration not stated) | 5.31%
20 | CS(=O)(=O)c1cccc(-c2nnc(NC(=O)c3ccc(S(=O)(=O)N4CCCC4)cc3)o2)c1 | 3.15%
21 | Clc1cc(Br)ccc1OCCCn1ccnc1 | -1.16%
22 | Clc1cc(Br)ccc1OCCOCCN1CCCC1 | 1.69%
23 | c1cc(-c2ccc(N3CCOCC3)cc2)n2cnnc2c1 | 2.6%

Row | SMILES | activity change, negative = toxicity
24 | COc1ccc(C2CC(c3ccccc3)=NN2S(=O)(=O)c2ccccc2)c(OC)c1 (configuration not stated) | 5.02%
25 | O=C(C[C@@H]1CC[C@@H]2[C@H](COC[C@H](O)CN2CC2CCOCC2)O1)N1CCOCC1 | -3.67%
26 | C[C@H](NC(=O)CCCOc1ccc(Cl)cc1Cl)c1nnc2ccccn12 | -0.687%
27 | Cc1ccc(NC(=O)c2nc[nH]c2C(=O)N[C@@H](C)C(=O)OC(C)(C)C)cc1 | -2.08%
28 | Cc1ccc(NC(=O)c2ccc3c(c2)OCO3)cc1Cl | 2.36%
29 | COc1ccc(OC)c(CN2C(=O)CN(S(C)(=O)=O)CC2(C)C(=O)NCc2ccccc2)c1 (configuration not stated) | 6.21%
30 | CNC(=O)C[C@H]1CC[C@@H]2[C@H](COC[C@@H](O)CN2C(=O)Nc2ccc3c(c2)OCO3)O1 | -2.76%
31 | CN(C)C1(CNC(=O)C2CCN(S(=O)(=O)c3ccccc3C(F)(F)F)CC2)CCCCC1 | -1.27%
32 | CC(C)(C)c1ccc(NC(=O)NC2CCCc3ccccc32)cc1 (configuration not stated) | 5.49%
33 | Cc1ccnc(NC(=O)c2ccc(Cl)c(S(=O)(=O)N3CCCC3)c2)c1 | 1.18%
34 | COc1cccc(NC(=O)CN(C)C(=O)c2cccc(S(=O)(=O)N3c4ccccc4CC3C)c2)c1 (configuration not stated) | -7.69%
35 | O=C(O)[C@]1(S(=O)(=O)c2ccccc2)C[C@@H]2ON=C(c3cccc(Br)c3)[C@@H]2C1 | -0.71%
36 | COc1cccc(-c2ncc3ccccc3c2COC(=O)c2ccc(F)cc2)c1 | -5.22%
37 | COc1ccc(C(N)c2csc(Nc3cc(Oc4ccccc4)ncn3)n2)cc1 (configuration not stated) | 2.64%
38 | CCN1[C@H](C(=O)NCCCN(C)C)[C@@H](CO)[C@@H]2Cn3c(ccc(-c4cccc(F)c4)c3=O)[C@@H]21 | -0.329%
39 | Cc1nc(CCNC(=O)CC2C(=O)NCCN2CC(C)C)nc2c1CCC2 (configuration not stated) | 1.12%
40 | CCCS(=O)(=O)N1CCCC(C(=O)NCCc2cccc(C)c2)C1 (configuration not stated) | -3.14%
41 | C[C@@H]1CN([C@@H](C)CO)S(=O)(=O)c2ccc(-c3ccncc3)cc2O[C@H]1CN(C)C(=O)CC1CC1 | -5.55%
42 | N#C[C@@H]1[C@H](c2ccc(-c3ccccc3F)cc2)[C@H](CO)N1C(=O)C1CC1 | -10.2% [at 21 µM]
43 | CC(=O)NC[C@H]1[C@H](c2ccc(-c3ccccc3F)cc2)[C@@H](CO)N1C(=O)C1CC1 | -6.85%
44 | CCCNC(=O)C1(C)CCCN(Cc2ccc(C#N)cc2)C1 (configuration not stated) | -0.631%
45 | O=C(c1cc(-c2cccs2)on1)N1CCCc2ccccc21 | 4.97%
46 | O=C1CCN(CCc2ccccc2)CCN1[C@H](COc1ccccc1)c1ccccc1 | 2.11%

Row | SMILES | activity change, negative = toxicity
47 | O=C1CN(C(=O)COC(=O)c2c(F)cccc2Cl)c2ccccc2N1 | 7.85%
48 | COc1ccc(NC(=O)COC(=O)c2c(C)noc2C)cc1Cl | -6.26%
49 | C[C@H]1[C@H](c2ccccc2)C[C@@H](C(=O)O)C1(C)C | 2.3%
50 | COc1c(Cl)cc(Br)c(OC)c1C(=O)NC(=O)Nc1nc(C)cc(C)n1 | -2.87%
51 | CCCc1nc2c(C)cc(Br)cn2c1Cc1ccc(OC)cc1C | -5.06%
52 | CCN(c1ccccc1)S(=O)(=O)c1ccc(C(=O)N2CCN(c3ccccc3F)CC2)cc1 | -0.489%
53 | CCCN1C[C@H](C)[C@H](OC)CN(C)C(=O)c2cc(NS(=O)(=O)c3cn(C)cn3)ccc2OC[C@@H]1C | 0.807%
54 | C#CCNC(=O)C[C@@H]1C[C@@]2(C(=O)OC)CCCCC=C2N(Cc2cccc3ccccc23)C1=O | 0.38%
55 | COc1ccc2c3c([nH]c2c1)[C@H](CO)N(C(=O)c1ccccc1)CC31CN(S(=O)(=O)c2cccs2)C1 | 0.044%
56 | COc1cccc(S(=O)(=O)N2CC3(CN(C(=O)Nc4ccc(F)cc4)[C@H](CO)c4[nH]c5cc(OC)ccc5c43)C2)c1 | -0.859%
57 | COc1ccccc1NC(=O)N1CCN(c2ccccn2)CC1 | 0.23%
58 | CCOC(=O)C[C@H]1c2ccccc2S(=O)(=O)N1c1ccccc1 | 7.34%
59 | O=C(Nc1ccc(Cl)cc1)N(CCCN1CCOCC1)Cc1cccs1 | -0.064%
60 | NC[C@H](Cc1ccccc1)NCCCCC1CCCCC1 | 5.93%
61 | CO[C@@H](CN(C)C(=O)c1cc(Cl)cc(Cl)c1)[C@H](C)CN(C(=O)Nc1ccc(F)cc1)[C@@H](C)CO | 4.92%
62 | COc1cccc(CNC(=O)[C@H]2CCCN2C(=O)C2CCCN2C(=O)c2ccc(OC)c(F)c2)c1 (some centres not stated) | 5.15%
63 | CCCNC(=O)[C@H]1[C@H](CO)[C@H]2Cn3c(cccc3=O)[C@H]2N1Cc1ccccc1Cl | -3.48% [at 21 µM]
64 | COc1ccc(-c2sc3cc4c(cc3c2C#Cc2cncn2C)OCO4)cc1 | -2.31%
65 | CC(=O)Nc1cccc(OCCCNC(=O)c2ccc(C(C)(C)C)cc2)c1 | -2.02%
66 | CC(C)(C)c1ccc(C(=O)Nc2ccc3c(c2)C(=O)NC3=O)cc1 | 5.72%
67 | CN1C(=O)c2cc(NC(=O)NCc3ccccc3)ccc2OC[C@H]2O[C@H](CC(=O)NCC3CCCCC3)CC[C@H]21 | -2.23%
68 | Cc1ccccc1OCCC(=O)OCC(=O)NCCc1ccc(S(N)(=O)=O)cc1 | -0.913%
69 | C[C@H](CO)N1C[C@H](C)[C@@H](CN(C)Cc2ccc3c(c2)OCO3)OCCCC[C@H](C)Oc2ccc(N(C)C)cc2C1=O | 2.33%

Row | SMILES | activity change, negative = toxicity
70 | CSc1ccccc1NC(=O)c1cc2c(=O)n3ccccc3nc2s1 | 2.33%
71 | CCN(CC)CCCNc1nc(C)cc(COC)c1C#N | -3.72%
72 | CCCCN(C(=O)c1ccc2c(c1)NC(=O)CS2)c1ccccc1 | 4.54%
73 | O=C(OCc1ccccc1)N1CCCC2CC1c1ccccc12 (configuration not stated) | -1.75%
74 | COc1cccc(OC)c1C(=O)N1CCN(Cc2c[nH]c3ccccc23)CC1 | -1.55%
75 | O=C(c1ccc(CNc2c(N3CCCC3)c(=O)c2=O)cc1)N1CCN(C2CCCCC2)CC1 | -6.28%
76 | CCOc1ccccc1-c1nnc(CS(=O)(=O)c2ccccc2)o1 | 1.34%
77 | CCOC(=O)c1ccc(NC(=O)c2nc[nH]c2C(=O)NC2CCN(C(=O)OC(C)(C)C)CC2)cc1 | 1.41%
78 | Cc1cccc(N(C)c2cc(C)nc3nc(C)nn23)c1 | -4.81%
79 | COCc1cccc(-c2csc(C(N)c3ccc(F)c(F)c3)n2)c1 (configuration not stated) | -4.14%
80 | COc1ccc(S(=O)(=O)N2CCCCN3[C@H](CO)[C@H](c4ccc(C5=CCCC5)cc4)[C@@H]3C2)cc1 | -2.71%
81 | COC(=O)c1ccc(NC(=O)C2CC3CCC2C3)cc1 (configuration not stated) | -2.2%
82 | COc1ccc(C2(C)CC(C)(C)Nc3ccccc32)cc1 (configuration not stated) | 0.418%
83 | CC(C)(O)C#Cc1ccc([C@@H]2[C@@H](CO)N3CCCCN(C(=O)c4ccc(F)cc4)C[C@@H]23)cc1 | 6.25%
84 | O[C@@H]1CN(Cc2cccs2)[C@@H](c2ccccc2)C[C@H]1n1cc(-c2ccc(F)cc2)nn1 | 3.94%
85 | COC(=O)c1c(NC(=O)CC2Sc3ccc(C(F)(F)F)cc3NC2=O)sc(C)c1C (configuration not stated) | 3.54%
86 | COC(=O)c1ccc2nc(-c3ccc(F)cc3)c(Cc3ccccc3OC)n2c1 | 4.29%
87 | CC(C)C(NS(=O)(=O)c1ccc2c(c1)C(C)(C)C(=O)N2C)C(=O)NCc1ccccc1Cl (configuration not stated) | -2.05%
88 | COc1ccc2c3c(n(C)c2c1)[C@H](CO)N(C(=O)Nc1ccccc1F)CC31CN(C)C1 | 2.87% [at 21 µM]
89 | C[C@H]1CN([C@@H](C)CO)C(=O)c2cc(NC(=O)CCCN(C)C)ccc2O[C@@H]1CN(C)S(=O)(=O)c1ccc(Cl)cc1 | 11.6% [at 21 µM]
90 | Cc1ccccc1OCCCCN1CCCCC1 | -3.74%
91 | Cc1ccc(SC[C@H](Cc2ccccc2)N2CC[C@@H](C)CCC2=O)cc1 | 13.1% [at 10 µM]
92 | CC(C)c1ccc(NC(=O)Nc2nc(C(N)c3ccccc3Cl)cs2)cc1 (configuration not stated) | 1.49%
